Rev-erbA mod: modulates human Rev-erb alpha binding to DNA | activity, % at 10 µM | 0.79% of 370,000 active | AID 1259318 | Rev-erbα–FITC-DNA binding, fluorescence polarization, 90 min;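 active = activity above about 14%, limit read from the data; passing the limit was not always enough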
ABCB6 inh MLPCN: human ABCB6 transporter inhibition. Q9NP58. K562-ABCB6 porphyrin accumulation, flow cytometry, 1 h; active compounds read low. fluorescence ratio to DMSO, % at 10 µM. 0.19% of 360,000 active. AID 602162;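 active = fluorescence ratio to DMSO below 75%, the collection mean minus 3 SD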;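 also: signal is porphyrin accumulated inside mitochondria; lower ratio means ABCB6 inhibition with less porphyrin fluorescence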
Exocytosis inh: blocks lytic granule exocytosis; TALL-104 LAMP-1 surface exposure, flow cytometry; cells stimulated with thapsigargin and PMA; inhibition, % at 10 µM; 0.66% of 360,000 active; AID 651702;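 active = inhibition above about 55%, limit read from the data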
PG9 Ab binder: PG9 antibody binding by small molecule; TR-FRET gp120-PG9 antibody binding; inhibition, % at 6.7 µM; 0.43% of 360,000 active; in the data active = inhibition above about 8.5%
VLA-4 inh: inhibition in a human VLA-4 binding assay | AID 2557 | 0.2% of 330,000 active | P13612 | VLA-4 expressing cells, ligand binding flow cytometry | inhibition, % (about 7 µM as worked out from the volumes in the protocol); in the data active = inhibition above about 50%
Exocytosis CP01: blocks lytic granule exocytosis | shares compounds with Exocytosis inh | TALL-104 cells, LAMP-1 externalization, flow cytometry; stimulated with PMA plus thapsigargin | inhibition, % at 10 µM | 11% of 1,500 active | AID 651954; in the data active = inhibition above about 60%
A number is an active result. Sampled rows, rich in hits. Any-hit rate of the full collection: about 2%.

How did CCOc1cc2[nH]c(=S)n(Cc3ccc(C(=O)NCCCN(CC)CC)cc3)c(=O)c2cc1OCC do in these assays?
Rev-erbA mod: inactive; ABCB6 inh MLPCN: inactive; Exocytosis inh: inactive; PG9 Ab binder: inactive; VLA-4 inh: inactive

How did COC(=O)C1=C(C)N(CCCC(=O)O)C(=O)NC1c1ccc2c(c1)OCO2 (configuration not stated) do in these assays?
Rev-erbA mod: inactive; ABCB6 inh MLPCN: inactive; Exocytosis inh: 79.0; PG9 Ab binder: inactive; VLA-4 inh: inactive; Exocytosis CP01: inactive

What do the screens show for `S=c1[nH]nc(-c2n[nH]c3c2CCC3)n1N=Cc1ccc(OCc2ccccc2)cc1`?
Rev-erbA mod: inactive

What do the screens show for `COc1ccc2oc(=O)cc(CN(C)Cc3ccccc3)c2c1`?
Rev-erbA mod: inactive; ABCB6 inh MLPCN: inactive; Exocytosis inh: 72; PG9 Ab binder: inactive; VLA-4 inh: inactive; Exocytosis CP01: inactive

Results for Nc1[nH]c2cc(Cl)ccc2c1C(=O)NCCc1ccc(Cl)cc1 ?
Rev-erbA mod: inactive

Results for COc1cccc(Nc2nn3c(=O)c4ccccc4nc3s2)c1 ?
ABCB6 inh MLPCN: inactive; Exocytosis inh: inactive; VLA-4 inh: inactive

What do the screens show for `C=CCOc1ccccc1CN1CCN(CCc2ccccc2)C(CCO)C1` (configuration not stated)?
Rev-erbA mod: inactive; ABCB6 inh MLPCN: inactive; Exocytosis inh: 58.4; PG9 Ab binder: inactive; VLA-4 inh: inactive; Exocytosis CP01: inactive

What do the screens show for `CCC(C(=O)N1CCOCC1)n1c2ccccc2c2nc(=O)cc(C)n21` (configuration not stated)?
Rev-erbA mod: inactive; ABCB6 inh MLPCN: inactive; Exocytosis inh: inactive; PG9 Ab binder: inactive; VLA-4 inh: inactive

What do the screens show for `N#Cc1cccc(Oc2ccc(-c3cnc4ccccc4n3)cc2)c1C#N`?
Rev-erbA mod: inactive; ABCB6 inh MLPCN: inactive; Exocytosis inh: inactive; PG9 Ab binder: inactive; VLA-4 inh: inactive

What do the screens show for `Cn1c(=O)c2c(c3ccccc31)OC(C)(C)C=C2`?
Rev-erbA mod: inactive; PG9 Ab binder: inactive

What do the screens show for `CCOC(=O)[C@]12CCCCC/C=C\1N(CCc1ccc(Cl)cc1)C(=O)[C@H]2CC(=O)NCC1CCCCC1`?
Rev-erbA mod: inactive

What do the screens show for `C[C@H](CO)N1C[C@H](C)[C@@H](CN(C)S(C)(=O)=O)Oc2ccc(N(C)C)cc2C1=O`?
Rev-erbA mod: inactive; ABCB6 inh MLPCN: inactive; Exocytosis inh: 60; PG9 Ab binder: inactive; VLA-4 inh: inactive; Exocytosis CP01: inactive

What do the screens show for `O=C(NCCc1ccccc1)OCc1cn(Cc2ccc(C(F)(F)F)cc2)nn1`?
Rev-erbA mod: inactive

Results for CCN(CC)CCCC(C)NC(=O)c1c(NC(=O)c2ccccc2)sc2c1CCCC2 (configuration not stated) ?
Rev-erbA mod: inactive; ABCB6 inh MLPCN: inactive; Exocytosis inh: 77.8; PG9 Ab binder: inactive; VLA-4 inh: inactive; Exocytosis CP01: inactive

Results for Fc1ccc(/C=C\c2nccc3c2[nH]c2ccccc23)cc1 ?
Rev-erbA mod: inactive; ABCB6 inh MLPCN: inactive; Exocytosis inh: 83; PG9 Ab binder: inactive; VLA-4 inh: inactive; Exocytosis CP01: 93

What do the screens show for `COc1ccc(S[C@]2(C(=O)N3CCN(C(C)=O)CC3)CC(=O)N(C(=O)C3CC3)[C@@H]2c2ccc(OC)cc2)cc1`?
Rev-erbA mod: inactive

Results for COC(=O)[C@]12C[C@H](CC(=O)NCC34CC5CC(CC(C5)C3)C4)C(=O)N(CCc3ccc(OC)c(OC)c3)C1=C[C@H](COCc1ccccc1)O[C@@H]2C ?
Rev-erbA mod: inactive

What do the screens show for `CCOc1ccc(Cl)cc1CNCCCSc1nc(C)cc(C)n1`?
Rev-erbA mod: inactive; ABCB6 inh MLPCN: inactive; Exocytosis inh: 87; PG9 Ab binder: inactive; VLA-4 inh: inactive; Exocytosis CP01: inactive

What do the screens show for `Cc1cnc(C(=O)OCC(=O)NCCc2ccccc2)cn1`?
Rev-erbA mod: inactive; ABCB6 inh MLPCN: inactive; Exocytosis inh: 109.6; PG9 Ab binder: inactive; VLA-4 inh: inactive; Exocytosis CP01: inactive

What do the screens show for `CC(=O)N1CCN(C(=O)CN2C(=O)CC(C)(C)S(=O)(=O)c3ccccc32)CC1`?
Rev-erbA mod: inactive

What do the screens show for `O=C(O)c1cc2ccccc2c2c1C(=O)c1ccccc1-2`?
Rev-erbA mod: inactive; ABCB6 inh MLPCN: inactive; Exocytosis inh: inactive; PG9 Ab binder: inactive

How did CN(Cc1ccccc1O)CC1CCCN(CCc2ccc(Cl)cc2)C1 (configuration not stated) do in these assays?
Rev-erbA mod: inactive; ABCB6 inh MLPCN: inactive; Exocytosis inh: 68.6; PG9 Ab binder: inactive; VLA-4 inh: inactive; Exocytosis CP01: inactive

Results for CN(C)CC(O)COC(c1ccc(Cl)cc1)c1ccc(Cl)cc1 (configuration not stated) ?
Rev-erbA mod: inactive; ABCB6 inh MLPCN: inactive; Exocytosis inh: 66; PG9 Ab binder: inactive; VLA-4 inh: inactive; Exocytosis CP01: inactive

Results for CCCCCCCCNCCS(=O)(=O)NCc1ccccc1 ?
Rev-erbA mod: inactive; ABCB6 inh MLPCN: inactive; Exocytosis inh: 63.1; PG9 Ab binder: inactive; Exocytosis CP01: inactive

How did OC(c1ccccc1)(c1ccccc1)C1CCN(CCCOc2ccc3c(c2)CCCC3)CC1 do in these assays?
Rev-erbA mod: inactive; ABCB6 inh MLPCN: inactive; Exocytosis inh: 62.0; PG9 Ab binder: inactive; Exocytosis CP01: inactive

Results for OC(CNCCC(c1ccccc1)c1ccccc1)COc1ccccc1 (configuration not stated) ?
Rev-erbA mod: inactive; ABCB6 inh MLPCN: inactive; Exocytosis inh: 74; PG9 Ab binder: inactive; VLA-4 inh: inactive; Exocytosis CP01: inactive

What do the screens show for `CCCCNS(=O)(=O)CCNCCc1ccccc1`?
Rev-erbA mod: inactive; ABCB6 inh MLPCN: inactive; Exocytosis inh: inactive; PG9 Ab binder: inactive

Results for CC(=O)N1CCN(C(=O)CSc2nc3cccnc3n2C)CC1 ?
Rev-erbA mod: inactive

How did Cc1cc2oc(=O)cc(CN(C)Cc3ccccc3Cl)c2cc1C do in these assays?
Rev-erbA mod: inactive; ABCB6 inh MLPCN: inactive; Exocytosis inh: 96; PG9 Ab binder: inactive; VLA-4 inh: inactive; Exocytosis CP01: inactive

Results for Cc1ccc(/C=C\c2nccc3c2[nH]c2ccccc23)cc1 ?
Rev-erbA mod: inactive; ABCB6 inh MLPCN: inactive; Exocytosis inh: 75; PG9 Ab binder: inactive; VLA-4 inh: inactive; Exocytosis CP01: inactive

Results for Cc1nc([N+](=O)[O-])cn1CC(Cl)Cn1cc([N+](=O)[O-])nc1C ?
Rev-erbA mod: inactive; PG9 Ab binder: inactive
